Assay outcomes as filed in PubChem BioAssay.
A selection: hits, their analogues and other compounds. The true share with any hit is near 5.9%.
DAX1 inh: inhibits human nuclear receptor DAX1 | P51843 | HEK293 Gal4-DAX1 luciferase reporter, luminescence | inhibition, % at 6.75 µM | 340,000 tested, 0.99% active;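 active = inhibition above the mean over all tested compounds plus 3 SD, cut at about 4.2% in these data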;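 also: 0% = DAX1-transfected cells with DMSO and 100% = empty-vector control cells with DMSO; inhibition shows as a rise in luminescence from relieved DAX1 repression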
Target sequence (P51843 207-470 limits assumed): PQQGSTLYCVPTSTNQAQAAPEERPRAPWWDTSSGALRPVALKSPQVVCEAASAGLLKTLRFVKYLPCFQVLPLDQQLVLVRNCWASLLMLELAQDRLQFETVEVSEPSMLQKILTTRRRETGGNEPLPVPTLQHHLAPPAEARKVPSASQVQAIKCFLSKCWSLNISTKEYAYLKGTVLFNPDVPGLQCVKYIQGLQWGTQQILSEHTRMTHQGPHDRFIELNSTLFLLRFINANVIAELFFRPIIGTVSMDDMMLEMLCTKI
AHR act: human AHR activation; activation, % at 5 µM; 320,000 tested, 2.5% active; P35869; AHR-responsive luciferase reporter cells, luminescence; in the data active = activation above about 47%;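 also: 0% = vehicle wells and 100% = reference agonist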
HSF1 activator: increases HSF-1 driven luciferase reporter signal; NIH3T3-HGL HSF-1 luciferase reporter, MG132, 8 h; 100% = twice DMSO control signal; AID 504408; activation, % at 9 µM; 300,000 tested, 1.7% active;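 active = mean replicate activation of at least 50% with a set share of replicates each reaching 50%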;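 also: 0% = median of the neutral control wells and 100% = twice that signal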
HSF1 inh: HSF1 inhibition. NIH3T3-HGL HSE-luciferase, MG132-induced, luminescence 8 h; stronger effect = lower value. activity change, negative = inhibition, % at 7.5 µM (by protocol). 300,000 tested, 0.77% active;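 active = more than half of replicate wells show activity change below -50%, luminescence cut by over half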;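 also: luciferase reports HSF-1 transcriptional activity via heat shock element; 0% = median of DMSO wells and -100% = zero luminescence signal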
HSP90 refold inh: HSP90 refolding inhibition in rabbit reticulocyte lysate | luciferase refolding luminescence, 3 h | inhibition, % at 5.6 µM | 290,000 tested, 0.91% active;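 active = inhibition above the screen-wide mean plus 3 SD, computed separately per campaign, cut at about 16% in these data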;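 also: 0% = DMSO wells and 100% = 60 µM geldanamycin wells; inhibitors lower the luminescence because luciferase stays unfolded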
FXN GAA850 act: frataxin GAA850 promoter activation. HEK293 lucGAA850 FXN promoter luciferase reporter, 24 h; percent of 10 µM SAHA response. activation, % at 6 µM. 360,000 tested, 0.56% active;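 active = activation above the average of all compounds screened plus 3 SD, cutoff fixed separately per campaign, cut at about 7.5% in these data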;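 also: 0% = DMSO wells and 100% = 10 µM SAHA wells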
* marks the source's active call; other numbers are inactive results; . = no result shown.

SMILES	DAX1 inh	AHR act	HSF1 activator	HSF1 inh	HSP90 refold inh	FXN GAA850 act
CCn1c(-c2ccccc2)c(C(=O)CC#N)c2ccccc21	0	3	10	10	-1	5
COc1cccc(NC(=O)c2ccc(NCCCN3CCC(C)CC3)c([N+](=O)[O-])c2)c1	-1	2	27	5	2	1
Cc1ccc(NC(=O)c2cnccn2)cc1C	4.6*	2	30	6	2	3
COc1cc(/C=N/N2CCOCC2)ccc1OCc1ccc(Cl)cc1	1	-2	80*	34	3	3
O=C(O)CSc1nnnn1-c1ccc2c(c1)OCCO2	-1	2	70*	23	5	-2
COc1cc(OC)cc(C(=O)NNc2nc3cc4c(cc3s2)OCO4)c1	0	21	23	18	-5	2
CCCCC(=O)Nc1ccc(C(=O)Nc2ccc(S(=O)(=O)Nc3nccc(C)n3)cc2)cc1	1	-2	-72	-64*	-3	2
CCOC(=O)c1ccc(S(=O)(=O)N2CCC(C(=O)NCC3COc4ccccc4O3)CC2)cc1 (stereo not given)	0	.	.	.	.	-1
COc1ccccc1-c1cc(-c2ccc(O)cc2)nc(N)c1C#N	2	62*	6	17	-5	0
COc1cc(C(=O)OCC(=O)c2cc(C)n(CC3CCCO3)c2C)cc(OC)c1C (stereo not given)	0	0	.	.	.	1
Cc1ccc(S(=O)(=O)CC(=O)Nc2nc3ccc(S(N)(=O)=O)cc3s2)cc1	0	-3	-6	-3	-9	0
C=CCOC(=O)/C(=C/c1cccc2ccccc12)NC(=O)c1ccccc1	4.3*	13	72*	54	-8	2
Cc1ccc(C(=O)N/C(=C\c2ccc(Br)cc2)c2nc(=S)[nH][nH]2)cc1	0	23	-75	-69*	4	3
CCN(c1ccccc1)S(=O)(=O)c1ccc(Cl)c(NC(=O)COC(=O)c2cc(O)c3ccccc3c2O)c1	.	123*	39	37	6	.
CCC(=O)NCCc1nc2cc(NC(=O)c3cccc([N+](=O)[O-])c3)ccc2n1C	0	.	5	0	1	2
COc1cc(/C=C(\C#N)C(=O)Nc2cccc3ncccc23)ccc1O	.	1	63*	14	-1	.
CC(=O)N[C@@H](Cc1c[nH]c2ccccc12)C(=O)NCCc1ccc(S(N)(=O)=O)cc1	1	4	-19	-6	4	0
CCCCn1c2ccccc2c2nnc(SCC(=O)NC3=NN=C(c4ccccc4)CS3)nc21	.	61*	-46	-42	6	.
CC(C)(C)NC(=O)NC(=O)COc1ccc(Br)cc1Br	2	3	74*	46	6	4
Cc1ccc(C(=O)N/N=C(/CC(=O)c2cccs2)C(F)(F)F)cc1	0	62*	0	0	-2	-1
O=C(NCc1ccco1)c1c(Cl)cccc1Cl	3	.	.	.	.	0
O=C1NCC(=O)N2CCC[C@@H]12	2	0	-2	1	.	0
Cc1ccc2nc(SCC(=O)NC(=O)NCc3ccco3)[nH]c2c1	2	61*	7	1	-2	0
Cc1ccc2cc3c(nc2c1)N(c1ccccc1)CC3	0	66*	-13	21	2	4
COc1ccccc1-c1cc(C(=O)N2CCc3ccccc3C2)c2ccccc2n1	.	18	-8	8	0	.
SMILES	DAX1 inh	AHR act	HSF1 activator	HSF1 inh	HSP90 refold inh	FXN GAA850 act
O=C(NCc1ccccc1)c1cc(-c2ccco2)on1	0	0	18	6	0	4
CC(C)CC1NC(=O)c2ccccc2-n2c1nc1ccccc1c2=O (stereo not given)	.	2	.	.	.	.
Cc1cc(C)nc(N/N=C/c2ccccc2Cl)n1	.	8	25	7	-1	3
C(=N\Nc1nc2ccccc2[nH]1)/c1ccc2ncccc2c1	-3	6	41	15	4	-5
NC(N)=NS(=O)(=O)c1ccc(NC(=S)NC(=O)c2ccc(Br)cc2)cc1	1	7	114*	86	0	2
O=C(Nc1ccc2c(c1)OCO2)c1ccc(=O)[nH]n1	-1	78*	3	14	2	6
CCOC(=O)c1ccc(NC(=O)NS(=O)(=O)c2ccc(C)cc2)cc1	2	2	-65	-58*	-2	1
O=C(O)c1ccc(N2C(=O)CC(SC(=NCc3ccc4c(c3)OCO4)Nc3ccc(F)cc3)C2=O)cc1 (stereo not given)	1	-1	4	0	1	0
